Active and inactive are the calls of the source. Unless noted, how the calls were made is not given here.
Key:
[1] = compounds binding Alexa647 anti-His antibody – biochemical, small-molecule microarray, 635 nm fluorescence, artefact control for SMM control protein annotation, primary screen (AID 1128); details: higher = more signal;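 further: score merges feature fluorescence with signal-to-noise for each printed compound spot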
[2] = tested on: Human papillomavirus type 1a E7 protein (residues 1-88); test: HPV1a E7 small-molecule binders, primary screen, biochemical, small-molecule microarray, residues 1-88, 635 nm (AID 1129); details: small-molecule microarray binding, fluorescence 635 nm; higher = more signal
[3] = molecular target: Focal adhesion kinase 1 (Homo sapiens) (UniProt Q05397); test: PTK2 protein binding on printed compound slides – biochemical, small-molecule microarray, 635/667 nm fluorescence, BSA, DTT, primary screen (AID 1130); details: 635 nm fluorescence, higher = more signal;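 further: composite of spot emission at 667 nm and signal to noise over triplicate slides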
Sequence of Focal adhesion kinase 1 (Homo sapiens) (Q05397 whole entry, looked up): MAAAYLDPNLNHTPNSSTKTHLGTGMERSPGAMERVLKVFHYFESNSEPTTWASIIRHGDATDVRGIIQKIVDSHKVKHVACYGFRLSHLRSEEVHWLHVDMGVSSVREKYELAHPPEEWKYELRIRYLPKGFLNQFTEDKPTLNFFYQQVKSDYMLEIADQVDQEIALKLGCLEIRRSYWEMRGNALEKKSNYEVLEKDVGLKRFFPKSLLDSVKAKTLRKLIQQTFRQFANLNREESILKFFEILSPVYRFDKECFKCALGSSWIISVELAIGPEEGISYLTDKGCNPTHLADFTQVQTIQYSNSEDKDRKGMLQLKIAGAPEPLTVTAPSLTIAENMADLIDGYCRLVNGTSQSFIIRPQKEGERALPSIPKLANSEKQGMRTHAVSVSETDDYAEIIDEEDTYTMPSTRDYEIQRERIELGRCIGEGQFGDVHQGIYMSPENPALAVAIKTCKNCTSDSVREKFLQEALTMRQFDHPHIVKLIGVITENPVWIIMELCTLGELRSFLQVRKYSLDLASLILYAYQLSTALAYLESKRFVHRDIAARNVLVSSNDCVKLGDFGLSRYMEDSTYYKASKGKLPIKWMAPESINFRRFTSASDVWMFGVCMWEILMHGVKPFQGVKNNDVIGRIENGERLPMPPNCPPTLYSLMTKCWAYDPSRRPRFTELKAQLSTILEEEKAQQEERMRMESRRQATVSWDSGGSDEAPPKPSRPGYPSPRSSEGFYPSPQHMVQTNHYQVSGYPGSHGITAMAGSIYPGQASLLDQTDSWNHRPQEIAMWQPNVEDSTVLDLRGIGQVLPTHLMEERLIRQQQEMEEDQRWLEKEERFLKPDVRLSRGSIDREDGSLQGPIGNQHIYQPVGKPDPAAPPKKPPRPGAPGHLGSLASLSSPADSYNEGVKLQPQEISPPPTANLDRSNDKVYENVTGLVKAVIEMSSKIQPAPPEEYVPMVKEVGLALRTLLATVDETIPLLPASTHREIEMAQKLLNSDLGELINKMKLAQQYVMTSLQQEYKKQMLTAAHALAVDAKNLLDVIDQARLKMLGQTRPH

[4] = tested on: Fibrinogen (Alexa647-labelled); test: Alexa647-fibrinogen binding to printed small molecules – biochemical, small-molecule microarray, 635/667 nm fluorescence, artefact control for SMM control-protein annotation, profiling panel (AID 1131); details: fibrinogen-A647 binding fluorescence, higher = more signal;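 further: z-score merges 667 nm fluorescence with per-spot signal-to-noise over triplicate slides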
[5] = molecular target: Follistatin (Homo sapiens) (UniProt P19883); test: FST protein binding to printed compounds – biochemical, small-molecule microarray, 635/667 nm fluorescence, primary screen (AID 1132); details: 635 nm fluorescence, higher = more signal
Sequence of Follistatin (Homo sapiens) (P19883 whole entry, looked up): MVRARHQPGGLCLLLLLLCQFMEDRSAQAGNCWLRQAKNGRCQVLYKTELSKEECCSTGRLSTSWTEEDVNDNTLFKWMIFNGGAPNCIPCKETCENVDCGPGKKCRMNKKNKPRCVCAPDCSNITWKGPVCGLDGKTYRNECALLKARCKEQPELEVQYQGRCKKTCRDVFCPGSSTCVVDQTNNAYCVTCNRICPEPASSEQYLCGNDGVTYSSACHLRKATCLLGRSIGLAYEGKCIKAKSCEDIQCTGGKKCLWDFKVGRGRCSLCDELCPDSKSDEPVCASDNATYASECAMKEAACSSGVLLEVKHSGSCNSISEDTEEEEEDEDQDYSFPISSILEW

[6] = molecular target: Fibroblast growth factor 2 (Homo sapiens) (UniProt P09038); test: basic fibroblast growth factor binding to printed compounds – biochemical, small-molecule microarray, 635/667 nm fluorescence, primary screen (AID 1133); details: FGF2, fluorescence 635/667, higher = more signal
Sequence of Fibroblast growth factor 2 (Homo sapiens) (P09038 whole entry, looked up): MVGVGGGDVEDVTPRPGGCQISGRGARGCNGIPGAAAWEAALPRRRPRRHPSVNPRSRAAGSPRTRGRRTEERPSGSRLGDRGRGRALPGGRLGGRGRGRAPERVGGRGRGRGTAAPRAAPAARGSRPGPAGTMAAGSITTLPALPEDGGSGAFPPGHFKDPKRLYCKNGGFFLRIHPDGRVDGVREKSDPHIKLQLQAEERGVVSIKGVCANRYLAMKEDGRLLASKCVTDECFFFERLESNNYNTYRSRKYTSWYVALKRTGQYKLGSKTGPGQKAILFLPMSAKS

[7] = JC-1 mitochondrial potential readout, lung cancer cells – cell-based, A549, JC-1 fluorescence, basal, 24 h, 100 nL, profiling panel (AID 1138); details: higher = more signal;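 further: A549 lung adenocarcinoma cells under basal conditions with no added stimulus; test concentration not given here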
[8] = tested on: Lefty1; test: Lefty1 protein binding to printed compounds – biochemical, small-molecule microarray, 635/667 nm fluorescence, primary screen (AID 1139); details: fluorescence 635/667, higher = more signal
[9] = tested on: wheat germ agglutinin (Triticum aestivum), Alexa647-labelled; test: Alexa647-WGA lectin binding to printed small molecules – biochemical, small-molecule microarray, 635/667 nm fluorescence, artefact control for SMM control-protein annotation, profiling panel (AID 1140); details: WGA-A647 binding, 635 nm fluorescence, higher = more signal;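 further: score merges 667 nm feature emission with signal to noise over triplicate slides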
[10] = molecular target: Luciferin 4-monooxygenase (Photinus pyralis) (UniProt P08659); test: inhibition of purified Photinus pyralis luciferase – biochemical, luminescence, purified enzyme, 2006 set, primary screen (AID 1141); details: purified firefly luciferase, SteadyGlo luminescence, 30 min; higher = more signal, called active from +8 up or from −8 down;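 further: cell-free assay with purified firefly luciferase at 100 ng per well in PBS; test concentration not given here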
Sequence of Luciferin 4-monooxygenase (Photinus pyralis) (P08659 whole entry, looked up): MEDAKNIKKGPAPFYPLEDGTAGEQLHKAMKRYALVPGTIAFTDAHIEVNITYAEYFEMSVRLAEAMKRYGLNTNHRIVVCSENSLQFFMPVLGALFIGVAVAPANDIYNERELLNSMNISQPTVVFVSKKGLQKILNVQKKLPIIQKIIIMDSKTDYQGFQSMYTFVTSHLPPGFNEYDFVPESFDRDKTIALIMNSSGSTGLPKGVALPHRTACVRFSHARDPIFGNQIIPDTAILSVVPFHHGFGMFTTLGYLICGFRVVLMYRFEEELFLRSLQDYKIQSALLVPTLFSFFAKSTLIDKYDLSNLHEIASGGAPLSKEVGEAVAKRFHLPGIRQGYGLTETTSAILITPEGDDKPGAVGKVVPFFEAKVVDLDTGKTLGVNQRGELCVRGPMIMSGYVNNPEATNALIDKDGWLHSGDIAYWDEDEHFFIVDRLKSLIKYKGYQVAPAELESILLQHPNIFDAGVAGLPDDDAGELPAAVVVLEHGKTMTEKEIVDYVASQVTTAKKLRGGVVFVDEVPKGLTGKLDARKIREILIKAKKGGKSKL

[11] = tested on: Wnt5a (protein binding on small-molecule microarray); test: small molecules binding Wnt5a protein – biophysical, small-molecule microarray, 635/667 nm fluorescence, primary screen (AID 1142); details: 635 nm fluorescence, higher = more signal;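 further: fluorescence read at 667 nm with signal to noise per printed feature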
[12] = ATP-based viability of Huh7 replicon cells – cell-based, CellTiter-Glo luminescence, basal, 48 h, cytotoxicity control for HCV replication inhibitor project, primary screen (AID 1143); details: higher = more signal, called active from +8 up or from −8 down;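 further: Huh7 hepatoma cells carrying a hepatitis C replication reporter with no stimulus; test concentration not given here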
[13] = Pseudomonas biofilm growth suppression – PAO1 strain, BacTiter-Glo luminescence, LB-PBS, primary screen (AID 1144); details: P. aeruginosa PAO1 biofilm, 12 h, higher = more signal
[14] = basal CRE-LacZ reporter activity in PC12 – cell-based, unstimulated, primary screen (AID 1145); details: no forskolin, luminescence, 4.5 h, higher = more signal, called active from +8 up or from −8 down
[15] = forskolin-driven CRE-LacZ activity in PC12 – cell-based, CRE-LacZ reporter, forskolin-stimulated, primary screen (AID 1146); details: luminescence, 4.5 h, higher = more signal, called active from +8 up or from −8 down;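 further: PC12 cells with 6xCRE LacZ reporter stimulated by forskolin 10 µM; beta-galactosidase reporter signal reflecting CREB driven transcription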
[16] = molecular target: Streptavidin (Streptomyces avidinii) (UniProt P22629); test: compounds binding control protein streptavidin – biophysical, small-molecule microarray, 635/667 nm fluorescence, artefact control for SMM compound annotation, primary screen (AID 1147); details: higher = more signal;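 further: signal reflects streptavidin binding to arrayed compounds as a control protein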
Sequence of Streptavidin (Streptomyces avidinii) (P22629 whole entry, looked up): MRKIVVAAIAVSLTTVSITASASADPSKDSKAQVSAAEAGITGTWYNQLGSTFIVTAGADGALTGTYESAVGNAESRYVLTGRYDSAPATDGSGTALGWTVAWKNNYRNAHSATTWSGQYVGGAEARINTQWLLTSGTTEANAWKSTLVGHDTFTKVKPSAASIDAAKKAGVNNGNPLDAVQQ

[17] = probe aInhba binding on compound microarray – biochemical, small-molecule microarray, 635/667 nm fluorescence, primary screen (AID 1148); details: higher = more signal;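 further: score merges 667nm spot fluorescence with signal-to-noise for antibody binding to printed compounds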
[18] = molecular target: Torsin-1A (Homo sapiens) (UniProt O14656); test: TOR1A wild-type binding on microarray – cell lysate, small-molecule microarray, lysate, 635/667 nm, primary screen (AID 1149); details: COS7 hTOR1A-WT lysate, 635 nm fluorescence, higher = more signal
Sequence of Torsin-1A (Homo sapiens) (O14656 whole entry, looked up): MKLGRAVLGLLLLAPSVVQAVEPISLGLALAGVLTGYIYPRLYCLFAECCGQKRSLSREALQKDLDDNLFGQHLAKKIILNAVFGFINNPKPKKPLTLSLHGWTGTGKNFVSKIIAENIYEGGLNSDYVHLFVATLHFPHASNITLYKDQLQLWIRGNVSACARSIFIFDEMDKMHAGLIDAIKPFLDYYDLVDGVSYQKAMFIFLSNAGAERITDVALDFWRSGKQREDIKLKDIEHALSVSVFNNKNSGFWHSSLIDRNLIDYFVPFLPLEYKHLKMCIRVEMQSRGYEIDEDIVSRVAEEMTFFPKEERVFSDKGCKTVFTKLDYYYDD

[19] = molecular target: Torsin-1A (Homo sapiens) (UniProt O14656); test: torsin A mutant lysate binding on microarrays – cell lysate, small-molecule microarray, COS7 lysate, 635/667 nm fluorescence, primary screen (AID 1150); details: COS7 hTOR1A mutant lysate, 635 nm fluorescence, higher = more signal;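 further: score pools 667 nm emission and signal to noise measuring lysate protein binding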
[20] = tested on: Sonic hedgehog protein (Shh); test: Sonic hedgehog microarray binding compounds – biochemical, small-molecule microarray, 635/667 nm fluorescence, primary screen (AID 1151); details: 635 nm fluorescence, higher = more signal;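 further: Shh protein binding to compounds spotted on small-molecule microarray slides; score combines spot fluorescence intensity with signal-to-noise across triplicate slides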

| Structure (SMILES) | composite z-score [1] | composite z-score [2] | composite z-score [3] | composite z-score [4] | composite z-score [5] | composite z-score [6] | z-score [7] | composite z-score [8] | composite z-score [9] | z-score [10] | composite z-score [11] | z-score [12] | z-score [13] | z-score [14] | z-score [15] | composite z-score [16] | composite z-score [17] | composite z-score [18] | composite z-score [19] | composite z-score [20] |
| --- | --- | --- | --- | --- | --- | --- | --- | --- | --- | --- | --- | --- | --- | --- | --- | --- | --- | --- | --- | --- |
| [N-]=[N+]=NCc1ccccc1C[C@@]1(C(=O)NCc2ccccc2)N=C(c2ccc(OCCCO)cc2)O[C@@H]1c1ccccc1CN=[N+]=[N-] | 1.44 | 1.17 | 0.96 | 0.915 | 0.557 | 0.0516 | 0.573 | -0.621 | 1.03 | 0.0675 (inactive) | 0.262 | -3.35 (inactive) | 0.503 (inactive) | 0.297 (inactive) | 0.448 (inactive) | 1.19 | 0.406 | 0.327 | 0.367 | -0.603 |
| [N-]=[N+]=NCc1ccccc1C[C@]1(C(=O)N2CCOCC2)N=C(c2ccc(OCCCO)cc2)O[C@H]1c1ccccc1 | 1.22 | 0.672 | -0.0665 | 0.909 | 0.826 | 0.816 | 0.078 | 0.0094 | 0.359 | 0.4 (inactive) | 0.258 | -5.35 (inactive) | -0.764 (inactive) | 0.391 (inactive) | -1.5 (inactive) | 0.981 | 0.0091 | 0.0039 | 0.348 | -0.147 |
| C=CCOC(=O)[C@H]1[C@@H]2C(=O)O[C@@H](c3ccccc3)[C@@H](c3ccccc3)N2[C@@H](c2ccc(OCCOC(=O)[C@@H]3C[C@@H]4C(=O)NCC(=O)N4[C@@H]3c3ccc(O)cc3)cc2)[C@]12C(=O)Nc1ccc(I)cc12 | 1.59 | 1.22 | 2.17 | 0.597 | 1.41 | 1.65 | -1.17 | 1.24 | 0.763 | -0.978 (inactive) | 1.07 | 0.586 (inactive) | 0.183 (inactive) | 0.0003 (inactive) | -0.53 (inactive) | 0.205 | -0.125 | 1.02 | 1.18 | 2.04 |
